Screens from PubChem.
Only a selection was taken, and hits are over-represented in it overall.
Shiga inhibitor = blocks Shiga toxin action in Vero cells; inhibition, % at 38.7 µM; 9.2% of 290,000 active; Vero cells, Shiga toxin protein synthesis inhibition reporter; in the data active = inhibition mostly above about 28%, no sharp cut-off; inactive = mostly below about 43%
RE007 growth inh = less growth of the S. pombe RE007 Vpr strain. 0.21% of 360,000 active. S. pombe RE007 Vpr strain, BacTiter-Glo ATP luminescence, 24 h. Potency, µM (highest dose often 92.2 µM), hits mostly inhibitors; active = well fitted falling curve with a large enough effect; inconclusive = small, poorly fitted or top-dose-only effect; inactive = no such curve, though single readings can be large or run the other way; also: nearly all actives have a fitted effect of over 50% in size
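Fission yeast RE007 carrying one integrated HIV-1 vpr copy, seeded at OD 0.01 in PMG+AL medium with 23 nL pinned compound. Grown 24 h at 30 degrees; viability read by BacTiter-Glo luminescence after 5 min.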
LmPK inhibitor = LmPK (Leishmania mexicana) enzyme inhibition; Potency, µM (highest dose often 57.5 µM), actives largely listed as inhibitors; Q27686; AID 1721; 0.37% of 290,000 active; purified LmPK, Kinase-Glo ATP luminescence, 1 h
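Purified LmPK (0.1 nM) converted ADP (0.1 mM) to ATP with PEP (0.5 mM) in imidazole buffer pH 7.2 with KCl and MgCl2, 1 h at room temperature. ATP was read by Kinase-Glo luminescence; data normalized to uninhibited and no-enzyme controls.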
Tb PYK inh = T. brucei pyruvate kinase inhibition. TbPYK enzyme, Kinase-Glo Plus ATP luminescence, 45 min. Potency, µM (series often up to 76.8 µM), most hits filed as inhibitors. 0.12% of 410,000 active; also: nearly all actives have a fitted effect of over 50% in size
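In this concentration-response screen, enzyme-free wells defined baseline while DMSO plates tracked drift. Each reaction combined TbPYK, substrate, compound and 130 uM ADP for 45 min at room temperature. Kinase-Glo Plus luminescence gave the signal.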
FBPA Giardia inh = Giardia lamblia aldolase inhibition | A8B2U2 | purified Giardia FBPA | Potency, µM (highest dose often 59.6 µM), usual class: inhibitors | 0.71% of 290,000 active; also: nearly all actives have a fitted effect of over 55% in size
Target sequence (A8B2U2 whole entry, looked up): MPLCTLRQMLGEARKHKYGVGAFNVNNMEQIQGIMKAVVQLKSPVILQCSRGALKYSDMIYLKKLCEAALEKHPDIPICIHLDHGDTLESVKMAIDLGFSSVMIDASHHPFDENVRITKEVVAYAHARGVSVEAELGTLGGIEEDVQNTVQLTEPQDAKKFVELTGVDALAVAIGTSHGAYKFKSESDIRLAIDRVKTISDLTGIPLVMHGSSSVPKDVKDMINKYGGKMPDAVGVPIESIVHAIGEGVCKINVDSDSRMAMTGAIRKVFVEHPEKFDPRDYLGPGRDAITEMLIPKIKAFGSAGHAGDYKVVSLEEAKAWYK
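Giardia FBPA (40 nM reagent) was preincubated 10 min at RT with compound (up to 57.5 uM final), then substrate plus GAPDH/TPI/NAD/arsenate coupling system with diaphorase/resazurin was added; resorufin fluorescence (525/598 nm) was read after 20 min.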
CHX counter = counter-screen for Shiga toxin inhibitors: cycloheximide protein synthesis inhibition. max response, %. cell reporter, cycloheximide protein synthesis inhibition counterscreen. 12% of 300,000 active; in the data active = max response mostly above about 13%, no sharp cut-off; inactive = mostly below about 14%; also: read at 38.3 µM for the half of the compounds with a filed dose
A number is an active result; n = inactive; u = inconclusive; x = no result given; + = active, no number; [ ] = remark or other dose. Unless noted, calls follow the shape of the dose curve; as a rule, active = well fitted curve in the direction sought with a large enough effect; inconclusive = small, poorly fitted or top-dose-only effect, or another doubt; inactive = no such curve, though single readings can be large; an effect the other way counts as inactive or inconclusive.

SMILES	Shiga inhibitor	RE007 growth inh	LmPK inhibitor	Tb PYK inh	FBPA Giardia inh	CHX counter
COc1cccc(C(=O)OCC(=O)c2ccc(Br)s2)c1	88	n	n	n	x	53
C=CCOC(=O)Cn1cnc2c(sc3nc(C)cc(C)c32)c1=O	72	n	n	n	n	46
Oc1c(Cl)cc(Cl)cc1C=Nc1ccc2c(c1)OCCO2	116.7	u	n	n	n	68.2
CCC(=O)Nc1ccc(Cl)c(NC(=S)NC(=O)c2cc3ccccc3o2)c1	72	n	n	n	n	52
Cc1nc(-c2ccc(C)c(N3CCN(C(=O)Nc4ccccc4C(F)(F)F)CC3)c2)no1	x	x	x	n	x	x
COc1ccc(CNC(=O)Cc2c(C)c3c(cc(C)c4c(C)coc43)oc2=O)cc1OC	x	x	x	n	x	x
Cc1cc(C(=O)N/N=C/c2ccc3c(c2)OCO3)c(C)n1-c1ccc(F)cc1	62	n	n	n	n	27
O=C(NCCc1ccccc1)c1ccccc1F	108.8	n	n	n	n	35.5
COc1ccccc1N1CCN(/N=C(\C)c2ccc(O)cc2)CC1	43.4	n	n	n	n	28.1
COc1ccccc1C(=O)Nc1cc2cc(Br)ccc2oc1=O	n	n	n	n	n	n
Cc1ccc(-n2c(-c3ccncc3)n[nH]c2=S)cc1	168.3	n	15.8µM	u	n	31.3
CN1CCN(c2cc3c(nn2)Oc2ccccc2N3C)CC1	x	x	x	n	x	x
CCCN1CCN(c2ncnc3sc(C(=O)Nc4ccc(OC(F)(F)F)cc4)c(C)c23)CC1	x	x	x	n	x	x
CC(C)C[C@H](NC(=O)[C@H](CC(C)C)NC(=O)[C@H](CCC(N)=O)NC(=O)[C@H](CO)NC(=O)[C@@H]1CCCN1C(=O)[C@H](CO)NC(=O)[C@H](CO)NC(=O)[C@@H](NC(=O)[C@H](Cc1cnc[nH]1)NC(=O)[C@H](CCC(=O)O)NC(=O)[C@H](Cc1ccc(O)cc1)NC(=O)[C@H](CCCCN)NC(=O)[C@H](CCC(N)=O)NC(=O)[C@H](Cc1ccc(O)cc1)NC(=O)[C@H](CC(=O)O)NC(=O)[C@@H](NC(=O)[C@@H]1CCCN1C(=O)[C@H](CC(=O)O)NC(=O)[C@H](CC(N)=O)NC(=O)[C@H](CC(=O)O)NC(=O)CNC(=O)[C@H](CC(=O)O)NC(=O)[C@@H]1CCCN1C(=O)[C@H](CCC(N)=O)NC(=O)[C@H](Cc1ccc(O)cc1)NC(=O)[C@H](C)NC(=O)[C@H](Cc1c[nH]c2ccccc12)NC(=O)[C@H](Cc1ccccc1)NC(=O)[C@@H](NC(=O)[C@@H](N)CO)[C@@H](C)O)[C@@H](C)O)[C@@H](C)O)C(=O)N[C@@H](C)C(=O)N1CCC[C@H]1C(=O)NCC(=O)N[C@@H](CC(=O)O)C(=O)N[C@@H](Cc1ccc(O)cc1)C(=O)O	n	x	x	x	n	n
O=C(Nc1ccc2c(c1)OCO2)C1CC(=O)N(c2ccccc2)C1 (configuration not stated)	n	n	n	n	n	n
C=C1CC[C@H](O)C/C1=C/C=C1\CCC[C@]2(C)[C@@H]([C@H](C)CCCC(C)C)CC[C@@H]12	89	x	x	n	n	34
C[C@@H](C(=O)Nc1ccc2c(c1)OCCO2)n1nnc2ccccc2c1=O	107	n	n	n	n	45
Cc1nc(NC(=O)C2CC3CCCC(C2)C3=O)sc1C (configuration not stated)	+	n	n	n	n	47.0
Cc1cc(Cl)c2oc(C(=O)N3CCN(c4ccncc4)CC3)c(C)c2c1	x	n	x	n	x	x
O=C(c1ccco1)N1CCN(c2nc3ccsc3c(=O)s2)CC1	49.4	n	n	n	n	31.5
CCc1nn(CC(=O)Nc2c(C)cc(C)cc2C)c(=O)c2cc3sccc3n12	x	x	x	n	x	x
C#CCN1C(=O)S/C(=C/C=C/c2ccc(N(C)C)cc2)C1=O	116	n	n	n	n	47
CCN1CCN(c2ccc(NC(=O)Cc3ccccc3)cc2)CC1	67	n	n	n	n	15
O=C1CC(SCCc2nc3ccccc3[nH]2)C(=O)N1c1ccc(F)c(Cl)c1 (configuration not stated)	x	28.2µM	x	n	x	x
Cc1nc2c(-c3ccccc3)cnn2c(N)c1-c1ccccc1	n	n	n	n	n	n
SMILES	Shiga inhibitor	RE007 growth inh	LmPK inhibitor	Tb PYK inh	FBPA Giardia inh	CHX counter
O=C1C2Cc3c([nH]c4ccccc34)C(c3ccccc3)N2C(=O)C2Cc3c([nH]c4ccccc34)C(c3ccccc3)N12 (configuration not stated)	x	x	x	x	n[12.9 µM]	x
O=C(/C=C/Nc1ccc(F)c(Cl)c1)c1ccccc1	59.0	n	n	n	n	44.3
C/C(=N\Nc1ccc(C(F)(F)F)cn1)c1ccncc1	101	n	n	n	n	24
COc1ncc2nc(-c3ccc(F)cc3)c(=O)n(-c3ccccc3)c2n1	x	x	x	x	n	x
N#CCSc1nnc2ccc3ccccc3n12	+	n	n	n	n	13
CN(C)c1ncc2nc(-c3ccc(Cl)cc3)c(=O)n(Cc3cccs3)c2n1	x	x	x	x	n	x
CCOc1ccc(CNc2ccc3c(c2)ncn3C)cc1	38	n	n	n	n	35
Cc1cccc(C(=O)NNC(=O)c2ccccc2O)c1	37.5	n	n	n	u	38.8
CNc1ncncc1-c1ccccc1C(F)(F)F	x	x	x	x	n	x
CC(=O)Nc1cnc(NC(=O)c2cccc(F)c2)cc1C	55.4	n	n	n	n	50.0
COc1ccc(NC2=NCCCCC2)cc1	n	n	n	n	n	n
CC(=O)c1ccc(N2CCN(C(=O)Cn3ncc4c3-c3ccccc3OC4)CC2)cc1	x	x	x	n	x	x
COCCCn1nnnc1SCC(=O)Nc1nc(C)c(C)s1	n	n	n	n	n	18
Cc1[nH]n(-c2ccccc2)c(=O)c1C=NCC1CCCO1 (configuration not stated)	49	n	n	n	n	23
CC(C)(C)c1ccc(OCC(=O)O/N=C(\N)c2ccncc2)cc1	x	n	x	n	x	x
CC1=C(c2ccc(C)c(C)c2)S(=O)(=O)N(Cc2ccc(C(=O)NCc3ccc(C)cc3)cc2)C1=O	x	x	x	n	x	x
CC(Cc1cccs1)NC(=S)Nc1ccc(Cl)c(Cl)c1 (configuration not stated)	+	n	n	n	n	n
COc1ccc(C(=O)Nc2nc3ccccc3[nH]2)cc1OC	86	n	n	n	n	42
CC(=O)Nc1ccc(N/C=C/C(=O)c2ccc(Cl)cc2)cc1	n	n	n	n	n	n
Cc1ccc(S(=O)(=O)CCC(=O)N(C)C2CCCCC2)cc1	n	n	n	n	n	13
CSc1ncccc1C(=O)NCc1ccc(C)cc1	n	n	n	n	n	n
NC(=O)NNc1ccccc1	n	x	x	n	n	n
CCOC(=O)COc1ccc(S(=O)(=O)Nc2ccc3c(c2)OCCO3)cc1	n	n	n	n	n	17.6
CSc1ccccc1NC(=O)c1ccccn1	45	n	n	n	n	18
Cc1cc(C)nc(SCc2nc3ncccn3c2Br)n1	n	n	n	n	n	n
SMILES	Shiga inhibitor	RE007 growth inh	LmPK inhibitor	Tb PYK inh	FBPA Giardia inh	CHX counter
Cc1nc(N2CCC(C)CC2)c2nnn(Cc3ccccc3)c2n1	56	n	n	n	n	n
CCOc1ccc(/C=N/n2c(C)nc3ccccc3c2=O)cc1	n	n	n	n	n	n
CSc1ccccc1N=CC1=C(O)CC(C)(C)CC1=O	n	u	n	n	n	n
C=CCNC(=S)Nc1ccc(F)cc1F	n	n	n	n	n	n
O=C(c1ccccc1)c1nn(-c2ccccc2)c(=O)cc1C(F)(F)F	n	n	n	n	n	17.0
O=C(Nc1nccs1)c1ccc(-c2ccc(F)cc2)o1	95	n	n	n	n	41
